# Laboratory results published in PubChem BioAssay AID588689 (Southern Research Specialized Biocontainment Screening …, 2011).
# Out of some 340,000 compounds screened, about 1,000 (0.29%) were called active. Cut-off read from the data, not from the text of the source: inconclusive = inhibition above about 29% without an active follow-up result; inactive = below that. These entries were drawn from the full list. Entries with a potency or affinity are not part of this list.
# Biological target: Genome polyprotein (Dengue virus type 2 (strain 16681-PDK53)) (UniProt P29991)
# Assay: flavivirus cap methylation enzyme inhibition – biochemical, confirmation dose response, primary screen (AID 588689)
# Conditions: Dengue-2 NS5 methyltransferase capping enzyme assay, at 25 µM, stronger effect = higher value
# [1] = measured here: pilot screen replicate inhibition
Compound,inhibition,inhibition [1] [%]
CC(=O)N1CCc2c(sc(NC(=O)c3cccc(N4C(=O)CCC4=O)c3)c2C(N)=O)C1,-10.4% (inactive),
Cc1cccc(N2C(=O)/C(=C\c3ccc(C(=O)O)cc3)c3ccccc3C2=O)c1,25% (inactive),
O=Cc1ccc(C(=O)O)cc1,-0.73% (inactive),
Cn1nc(-c2ccc(Cl)cc2)cc1NC(=O)Nc1ccccc1,-6.13% (inactive),
COc1ccc(CN(C)C(=O)Cn2cnc3c(OCc4ccccc4)ncnc32)cc1OC,3.64% (inactive),2.12
O=C1c2cccc3cccc(c23)C(=O)N1CCN1CCN(CC(O)COc2ccccc2)CC1 (centres undefined),1.28% (inactive),
COc1ccc(C)cc1NC(=O)CN1CCN(c2ccccn2)CC1,-3.92% (inactive),
CC(=O)Nn1cc2c(c1-c1ccccc1)c(=O)n(C)c(=O)n2C,-11.6% (inactive),-4.71
Cn1c(=O)c2[nH]c(-c3ccccc3Cl)c(O)c2n(C)c1=O,-9.85% (inactive),
CSc1nc(C=Nc2ccccc2Cl)c(O)n1Cc1cccc(Cl)c1,-15.4% (inactive),
CCc1nnc(SCC(=O)Nc2ccc3c(c2)OCO3)n1CC,2.59% (inactive),
COc1cc(C=C2C(=O)c3ccccc3C2=O)ccc1O,25.4% (inactive),
COc1cc(/C=C/c2ccc3cccc(O)c3n2)c(Br)cc1O,-37.2% (inactive),
CCCCN1C(=O)NC(NS(=O)(=O)c2ccc(N)cc2)(C(F)(F)F)C1=O (centres undefined),1.6% (inactive),
CC#CCN1C=C(C(=O)OCC)C(C)N(Cc2ccc(Br)cc2)S1(=O)=O (centres undefined),3.64% (inactive),-3.33
CCCCOc1ccc(N2C(=O)CC(N(O)c3ccccc3)C2=O)cc1 (centres undefined),-3.24% (inactive),
COc1ccccc1N1CCN(C2CC(=O)N(c3ccc(F)cc3)C2=O)CC1 (centres undefined),10.3% (inactive),
COc1ccccc1N1C(=O)CC(N(O)c2ccccc2)C1=O (centres undefined),-4.6% (inactive),
CCN(CC)C1CC(=O)N(c2ccc(Br)cc2)C1=O (centres undefined),-14.3% (inactive),
CC(=O)c1ccc(C(=O)N(C)C2CCCN(Cc3ccccc3F)C2)s1 (centres undefined),-12.1% (inactive),
Cc1ccc(S(=O)(=O)Nc2nc(-c3ccccc3)cs2)cc1,23% (inactive),
Cc1ccc(S(=O)(=O)Nc2ccccc2C(=O)Nc2nc(-c3ccc(F)cc3)cs2)cc1,0.64% (inactive),
COc1ccc(-c2csc(NS(=O)(=O)c3ccc([N+](=O)[O-])cc3)n2)cc1,19.5% (inactive),
O=S(=O)(Nc1nc(-c2ccccc2)cs1)c1cccc(C(F)(F)F)c1,19.9% (inactive),
COc1ccc(S(=O)(=O)N2CCCC2C(=O)NCc2cccs2)cc1 (centres undefined),-17.2% (inactive),
CCOc1ccc(S(=O)(=O)N2CCCCC2)c2ccccc12,-5.6% (inactive),
CCc1cccc(C)c1NC(=O)CSc1nc2ccccc2n1CC(=O)N(C)C,-2.07% (inactive),
Cc1ccc(NS(=O)(=O)c2ccc(N/N=C/c3ccncc3)c([N+](=O)[O-])c2)c(C)c1,2.21% (inactive),

Compound,inhibition,inhibition [1] [%]
COc1ccccc1NS(=O)(=O)c1cccc(C(=O)N/N=C/c2ccccc2OCC(=O)O)c1,-8.38% (inactive),
O=C(O)COc1ccccc1/C=N/NC(=O)c1cc(-c2ccc(F)cc2)nc2ccccc12,1.48% (inactive),
CCN(CC)S(=O)(=O)c1ccc(N/N=C/c2ccccc2OCC(=O)O)c([N+](=O)[O-])c1,13.7% (inactive),
O=C(O)COc1ccccc1/C=N/NC(=O)c1cc(-c2ccccc2)nc2ccccc12,7.47% (inactive),
COc1ccc(NS(=O)(=O)c2cc([N+](=O)[O-])ccc2NN=Cc2ccccc2OCC(=O)O)cc1,-8.26% (inactive),
O=C(O)COc1ccccc1/C=N/Nc1ccc(S(=O)(=O)N2CCOCC2)cc1[N+](=O)[O-],6.86% (inactive),
O=C(O)COc1ccccc1C=NNc1ccc([N+](=O)[O-])cc1S(=O)(=O)Nc1ccc(Cl)cc1,35% (inactive),
CNC(=O)N(O)C1N(/N=C/c2ccc(C)cc2)C(=S)SC1(C)C (centres undefined),-3.93% (inactive),
O=C(CCOc1ccccc1)NNC(=O)c1ccccc1,-4.63% (inactive),
Cc1ccc(C)c(C(=O)CCC(=O)Nc2cccnc2)c1,-3.23% (inactive),
CC1=C(C#N)C(=O)NC1(C)O (centres undefined),5.14% (inactive),
COc1ccc(N(CC(=O)N2CCN(Cc3ccccc3)CC2)S(=O)(=O)c2ccccc2)cc1,-5.2% (inactive),
O=C(c1cccs1)N(Cc1ccco1)C1CCS(=O)(=O)C1 (centres undefined),-4.01% (inactive),
O=C(Nc1ccccc1)c1ccccc1NC(=O)[C@H]1CCCC[C@H]1C(=O)O,-3.92% (inactive),-1.53
CCC(C)Sc1cc(-c2nc3ccc(Cl)cn3c2NC2CCCCC2)ccc1OC (centres undefined),-12.6% (inactive),
Cc1cc(OC(C)C(=O)NC2CCN(Cc3ccccc3)CC2)c2c(C)cc(=O)oc2c1 (centres undefined),-2.72% (inactive),
CCCCOC(=O)C1=C(C)NC(=O)NC1c1ccc(OC)cc1 (centres undefined),-0.39% (inactive),
Cn1cc(C(=O)Nc2ccc(F)c(F)c2)cn1,0% (inactive),
COCC(=O)Nc1ccc(N2CCCC2)c(S(=O)(=O)Nc2ccccc2OC)c1,-9.92% (inactive),
COc1ccc(N(CC(=O)NCCc2ccc(Cl)cc2)S(=O)(=O)c2c(C)[nH]c(=O)[nH]c2=O)cc1,-3.87% (inactive),
C=CC[C@@H](CC(=O)N[C@@H](CO)Cc1ccccc1)C(=O)NC[C@@H](OC(=O)[C@@H](CC=C)Cc1ccc(F)cc1)c1ccccc1,-8.18% (inactive),
CO/N=C(/C)CCS(=O)(=O)c1ccccc1,-0.73% (inactive),
CC(C(=O)Nc1nncs1)N1C(=O)C2C3C=CC(C3)C2C1=O (centres undefined),-5.41% (inactive),
CCN(CC(=O)NCc1cccs1)C(=O)CCC(=O)c1ccc(C)cc1,-8.12% (inactive),
NC(=O)C1CCN(C(=O)CN(C2CCCCC2)S(=O)(=O)c2ccc(F)cc2)CC1,-9.49% (inactive),
CCN(CC)S(=O)(=O)c1ccc2c(c1)N(CC(=O)N1CCC(C(N)=O)CC1)C(=O)CO2,-6.21% (inactive),
O=S(=O)(c1ccc2ccccc2c1)N1CCN(S(=O)(=O)c2c(F)cccc2F)CC1,1.65% (inactive),
